Data reported in PubChem BioAssay (NCATS).
Results filed as inconclusive are left out. Active and inactive are the calls of the source. Unless noted, calls come from the whole dose curve; as a rule, active = well fitted curve in the direction sought with a large enough effect; inconclusive = small, poorly fitted or top-dose-only effect, or another doubt; inactive = no such curve, though single readings can be large; an effect the other way counts as inactive or inconclusive.

How the values were obtained:
[1] = target: Lysosomal acid glucosylceramidase (Homo sapiens) (UniProt P04062); test: Glucocerebrosidase-p2 (AID 348; in the data active = potency below about 10 µM; note: potency is the fitted concentration of half-maximal effect); settings: purified GBA, blue fluorogenic substrate, 40 min
Chain of Lysosomal acid glucosylceramidase (Homo sapiens) (P04062 whole entry, looked up): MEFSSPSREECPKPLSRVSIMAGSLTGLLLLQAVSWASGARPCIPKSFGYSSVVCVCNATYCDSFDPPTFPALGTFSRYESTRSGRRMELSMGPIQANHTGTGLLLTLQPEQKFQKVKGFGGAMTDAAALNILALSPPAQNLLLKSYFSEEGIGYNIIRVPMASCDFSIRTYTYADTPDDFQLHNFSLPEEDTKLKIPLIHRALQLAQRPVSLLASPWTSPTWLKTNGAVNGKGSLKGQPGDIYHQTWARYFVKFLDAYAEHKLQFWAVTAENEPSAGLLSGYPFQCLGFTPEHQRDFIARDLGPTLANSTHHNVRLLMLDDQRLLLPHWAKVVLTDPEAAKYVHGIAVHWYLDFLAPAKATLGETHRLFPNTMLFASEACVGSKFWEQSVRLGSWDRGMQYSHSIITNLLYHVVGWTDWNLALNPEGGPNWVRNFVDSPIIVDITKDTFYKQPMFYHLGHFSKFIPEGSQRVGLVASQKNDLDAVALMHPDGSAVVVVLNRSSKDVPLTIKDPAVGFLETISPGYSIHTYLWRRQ
Summary of the method: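 Normal human glucocerebrosidase (0.2 nM) with blue fluorogenic substrate (80 uM final) in citrate/phosphate pH 5.9 with 10mM sodium taurocholate, 0.01% tween-20; 40 min RT, NaOH/glycine stop; fluorescence Ex 365/Em 440; AC50 from a titration from 0.6 nM upwards.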

[2] = target: Cytochrome P450 1A2 (Homo sapiens) (UniProt P05177); test: p450-cyp1a2 (AID 410; calls by dose curve; note: potency is the fitted concentration of half-maximal effect); settings: recombinant CYP1A2, luciferin-ME demethylation, luminescence; series mostly up to 57 µM
Chain of Cytochrome P450 1A2 (Homo sapiens) (P05177 whole entry, looked up): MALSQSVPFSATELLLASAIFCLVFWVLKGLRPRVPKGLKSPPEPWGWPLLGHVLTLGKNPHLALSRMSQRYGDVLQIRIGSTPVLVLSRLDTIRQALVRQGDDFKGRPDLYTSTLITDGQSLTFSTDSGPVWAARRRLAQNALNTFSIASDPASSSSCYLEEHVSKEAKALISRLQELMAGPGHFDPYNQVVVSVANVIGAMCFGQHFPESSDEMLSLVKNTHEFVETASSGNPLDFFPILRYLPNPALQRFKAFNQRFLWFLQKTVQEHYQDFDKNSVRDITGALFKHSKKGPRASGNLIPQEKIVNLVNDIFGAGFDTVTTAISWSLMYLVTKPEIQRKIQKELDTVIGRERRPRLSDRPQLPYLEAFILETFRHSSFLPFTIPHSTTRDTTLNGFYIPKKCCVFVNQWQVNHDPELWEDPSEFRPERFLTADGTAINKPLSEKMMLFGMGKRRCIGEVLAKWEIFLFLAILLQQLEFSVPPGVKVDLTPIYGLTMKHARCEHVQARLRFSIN
Summary of the method: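 Read-out is luminescence from luciferin produced by CYP1A2 demethylation of Luciferin-ME (100uM, at Km). Detection reagent stopped the 60 min NADPH-dependent reaction; signals were normalized to 57 uM furafylline.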

[3] = Stat Signaling Pathway (AID 446; active = well fitted curve in either direction with a large enough effect, not every such curve was filed as active;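 note: ME-180 cervical cancer cells given 40 pM IL-6 alongside compound; SIE-controlled beta-lactamase reporter measured as 460/530 nm FRET emission ratio; % is set by controls: 0 for no effect and ±100 for the full control effect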); settings: ME-180 SIE beta-lactamase reporter, IL-6 stimulated, 5 h; at 7.69 µM (top of the series) unless noted
Summary of the method: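 Normalization used AC90 stimulation (300 pM IL-6) and AC90 inhibition (125 nM pan-JAK inhibitor at 40 pM IL-6). The underlying signal is SIE-driven beta-lactamase in ME-180 cells after 5 h IL-6 exposure with compound.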

[4] = target: Glucocorticoid receptor (Homo sapiens) (UniProt P04150); test: GR-EFC Redistribution (AID 451; calls by dose curve; note: potency is the fitted concentration of half-maximal effect); settings: CHO-K1 GR-EFC translocation, beta-gal luminescence, 2 h
Chain of Glucocorticoid receptor (Homo sapiens) (P04150 whole entry, looked up, the tested form may be a part): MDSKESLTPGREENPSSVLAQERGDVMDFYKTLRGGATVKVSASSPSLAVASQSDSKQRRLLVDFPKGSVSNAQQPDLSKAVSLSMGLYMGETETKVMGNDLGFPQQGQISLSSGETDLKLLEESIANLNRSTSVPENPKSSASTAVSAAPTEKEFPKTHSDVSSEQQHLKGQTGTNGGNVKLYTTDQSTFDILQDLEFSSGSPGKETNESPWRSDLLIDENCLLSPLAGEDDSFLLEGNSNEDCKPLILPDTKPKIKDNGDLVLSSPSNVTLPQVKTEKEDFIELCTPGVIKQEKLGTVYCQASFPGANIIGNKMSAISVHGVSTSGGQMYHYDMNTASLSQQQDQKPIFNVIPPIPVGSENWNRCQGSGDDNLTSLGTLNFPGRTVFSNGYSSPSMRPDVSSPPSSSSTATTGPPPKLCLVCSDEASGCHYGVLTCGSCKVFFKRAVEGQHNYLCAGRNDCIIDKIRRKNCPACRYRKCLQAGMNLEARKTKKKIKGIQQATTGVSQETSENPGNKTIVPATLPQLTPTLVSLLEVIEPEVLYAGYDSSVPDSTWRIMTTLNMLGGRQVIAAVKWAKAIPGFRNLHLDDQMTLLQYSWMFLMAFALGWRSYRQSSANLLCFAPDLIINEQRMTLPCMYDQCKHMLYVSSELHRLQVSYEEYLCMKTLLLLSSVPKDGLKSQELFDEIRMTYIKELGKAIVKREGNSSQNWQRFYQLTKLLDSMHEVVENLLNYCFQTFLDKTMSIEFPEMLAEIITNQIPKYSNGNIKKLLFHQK
Summary of the method: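 CHO-K1 cells stably expressing nuclear-localized β-gal enzyme acceptor and GR fused C-terminally to the enzyme donor fragment; ligand-driven nuclear translocation restores β-gal by complementation. Compounds titrated up to 46 uM final, 2 h at 37 °C; luminescence read.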

[5] = target: Mitogen-activated protein kinase 10 (Mus musculus) (UniProt Q61831); test: JNK3 AlphaScreen Assay (AID 530; active = well fitted curve in either direction with a large enough effect, not every such curve was filed as active;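 note: kinase came from lysate of stimulated human HepG2 cells; signal reports phosphorylation of biotinylated GST-cJun 1-79 at Ser73 with 10 µM ATP; % is set by controls: 0 for no effect and ±100 for the full control effect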); settings: JNK3 lysate, c-Jun phosphorylation; series mostly up to 57.1 µM
Summary of the method: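 Biotinylated GST-cJun(1-79) served as substrate for JNK3 in HepG2 lysates stimulated with IL-1beta and TNF-alpha. ATP was 10 uM final, pH 7.6. Ser73 phosphorylation was quantified by AlphaScreen (680 nm excitation).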

[6] = target: 3',5'-cyclic-AMP phosphodiesterase 4B (Homo sapiens) (UniProt Q07343); test: qHTS Assay for Inhibitors of PDE-IV (AID 607; active = well fitted activation curve with a large enough effect in the main read-out, with a control signal flat, not every such curve was filed as active; note: % of control where 0% means no effect); settings: HEK293 ACTOne CNG channel cells, membrane potential fluorescence; series mostly up to 22.9 µM
Chain of 3',5'-cyclic-AMP phosphodiesterase 4B (Homo sapiens) (Q07343 whole entry, looked up): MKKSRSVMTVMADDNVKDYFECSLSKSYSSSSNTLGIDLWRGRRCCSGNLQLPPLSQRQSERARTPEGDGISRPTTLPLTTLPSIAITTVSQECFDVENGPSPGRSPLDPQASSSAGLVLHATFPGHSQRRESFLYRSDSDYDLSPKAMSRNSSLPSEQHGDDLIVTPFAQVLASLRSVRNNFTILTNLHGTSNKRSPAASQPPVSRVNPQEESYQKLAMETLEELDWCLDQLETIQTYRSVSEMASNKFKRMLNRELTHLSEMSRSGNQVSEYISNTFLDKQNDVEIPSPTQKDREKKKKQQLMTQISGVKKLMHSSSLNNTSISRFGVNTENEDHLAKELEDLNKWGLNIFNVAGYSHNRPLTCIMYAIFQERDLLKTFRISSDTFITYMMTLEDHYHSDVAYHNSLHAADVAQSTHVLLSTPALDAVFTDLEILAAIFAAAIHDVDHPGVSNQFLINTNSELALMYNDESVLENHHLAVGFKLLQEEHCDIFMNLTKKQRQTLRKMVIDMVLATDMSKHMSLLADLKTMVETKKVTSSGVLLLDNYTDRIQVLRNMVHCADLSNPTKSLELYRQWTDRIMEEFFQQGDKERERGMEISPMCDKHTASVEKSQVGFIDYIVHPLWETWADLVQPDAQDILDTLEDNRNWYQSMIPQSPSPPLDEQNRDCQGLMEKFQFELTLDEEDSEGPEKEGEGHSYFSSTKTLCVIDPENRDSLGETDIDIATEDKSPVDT
Summary of the method: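 HEK293 ACTOne cells with CNG channel (1000/well), endogenous PDE4; membrane potential dye, compounds up to 22.9 uM final. Fluorescence Ex 535/Em 590; RO 20-1724 (100 uM final) as reference.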

[7] = target: Cytochrome P450 3A4 (Homo sapiens) (UniProt P08684); test: qHTS Assay for Activators of Cytochrome P450 3A4 (AID 885); settings: recombinant CYP3A4, Luciferin-PPXE luminescence, 60 min; series mostly up to 57.1 µM; note: nearly all actives have a fitted effect of over 65% in size
Chain of Cytochrome P450 3A4 (Homo sapiens) (P08684 whole entry, looked up): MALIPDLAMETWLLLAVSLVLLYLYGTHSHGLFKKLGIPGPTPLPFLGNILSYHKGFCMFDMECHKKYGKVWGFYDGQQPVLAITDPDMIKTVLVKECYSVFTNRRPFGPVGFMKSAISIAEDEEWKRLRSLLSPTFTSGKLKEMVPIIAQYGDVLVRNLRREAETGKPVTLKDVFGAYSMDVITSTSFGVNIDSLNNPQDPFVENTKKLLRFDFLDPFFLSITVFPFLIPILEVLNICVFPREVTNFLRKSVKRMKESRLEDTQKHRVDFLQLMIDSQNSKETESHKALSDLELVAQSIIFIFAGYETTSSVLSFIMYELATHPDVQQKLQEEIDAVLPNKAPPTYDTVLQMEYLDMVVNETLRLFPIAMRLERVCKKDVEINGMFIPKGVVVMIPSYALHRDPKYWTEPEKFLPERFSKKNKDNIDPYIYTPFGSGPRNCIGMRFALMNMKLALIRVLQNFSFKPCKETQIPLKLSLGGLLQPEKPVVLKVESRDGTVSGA
Summary of the method: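 Human CYP3A4 dealkylates Luciferin-PPXE to luciferin, which luciferase detection converts to light. Substrate was at its KM (25uM), buffer 200mM KPO4, reaction 60 min at RT.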

[8] = qHTS Assay for Lipid Storage Modulators (AID 1519; calls by dose curve); settings: Drosophila S3 cells, BODIPY lipid droplet/cell ratio, laser cytometry, cells loaded with oleic acid; for activity change, negative = inhibition: at 57.5 µM (top of the series)
Summary of the method: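 Cells seeded at 5,000 per well were treated with compounds over a concentration series and loaded with oleic acid (400 uM, as added). Lipid droplet fluorescence (488 nm excitation, 500-530 nm channel) was read by laser-scanning cytometry and normalized to 20 uM Triacsin C.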

[9] = target: Dual specificity protein kinase CLK4 (Homo sapiens) (UniProt Q9HAZ1); test: qHTS Assay for Inhibitors of CDC-like Kinase 4 (Kinase-Glo Assay) (AID 1770); settings: recombinant Clk4, Kinase-Glo ATP depletion luminescence; series mostly up to 66.7 µM; note: nearly all actives have a fitted effect of over 65% in size; note: potency is the fitted concentration of half-maximal effect
Chain of Dual specificity protein kinase CLK4 (Homo sapiens) (Q9HAZ1 whole entry, looked up): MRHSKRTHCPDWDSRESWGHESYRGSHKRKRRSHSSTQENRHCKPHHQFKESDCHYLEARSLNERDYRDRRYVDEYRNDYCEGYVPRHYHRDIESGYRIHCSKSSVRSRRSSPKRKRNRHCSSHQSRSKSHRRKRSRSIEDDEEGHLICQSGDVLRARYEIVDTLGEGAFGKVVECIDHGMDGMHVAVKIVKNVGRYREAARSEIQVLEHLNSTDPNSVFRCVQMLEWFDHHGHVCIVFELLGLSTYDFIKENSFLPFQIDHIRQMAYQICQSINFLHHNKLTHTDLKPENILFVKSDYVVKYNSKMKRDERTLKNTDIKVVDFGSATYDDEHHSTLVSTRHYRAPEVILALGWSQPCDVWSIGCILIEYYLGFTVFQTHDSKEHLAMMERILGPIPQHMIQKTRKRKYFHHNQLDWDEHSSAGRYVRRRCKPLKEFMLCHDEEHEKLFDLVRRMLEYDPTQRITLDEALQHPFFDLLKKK
Summary of the method: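 Recombinant human Clk4 (25 nM) phosphorylated RS repeat peptide (100 uM) with 1 uM ATP in Tris pH 7.5/MgCl2/EGTA/DTT/Triton buffer for 4.5 h at room temperature. Residual ATP was quantified by Kinase-Glo luciferase luminescence.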

[10] = target: Dual specificity protein kinase CLK4 (Homo sapiens) (UniProt Q9HAZ1); test: qHTS Assay for Inhibitors of CDC-like Kinase 4 (ADP-Glo Assay) (AID 1771); settings: recombinant CLK4, ADP-Glo luminescence; series mostly up to 80 µM; note: nearly all actives have a fitted effect of over 70% in size; note: potency is the fitted concentration of half-maximal effect
Summary of the method: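 In this ADP-Glo format, 1 uM ATP and 100 uM RS peptide served as substrates for 25 nM Clk4 in Mg2+/EGTA/DTT/Triton buffer; reactions ran 1 hr at room temperature before luminescent ADP quantification.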

[11] = target: Ubiquitin carboxyl-terminal hydrolase 1 (Homo sapiens) (UniProt O94782); test: Inhibitors of USP1/UAF1: Pilot qHTS (AID 504865); settings: purified USP1/UAF1, Ub-rhodamine cleavage fluorescence; series mostly up to 54.9 µM;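 note: rhodamine fluorescence freed from ubiquitin-rhodamine substrate followed over time; top concentration of the series differs between compounds; % is set by controls: 0 for no effect and ±100 for the full control effect; nearly all actives have a fitted effect of over 35% in size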
Chain of Ubiquitin carboxyl-terminal hydrolase 1 (Homo sapiens) (O94782 whole entry, looked up): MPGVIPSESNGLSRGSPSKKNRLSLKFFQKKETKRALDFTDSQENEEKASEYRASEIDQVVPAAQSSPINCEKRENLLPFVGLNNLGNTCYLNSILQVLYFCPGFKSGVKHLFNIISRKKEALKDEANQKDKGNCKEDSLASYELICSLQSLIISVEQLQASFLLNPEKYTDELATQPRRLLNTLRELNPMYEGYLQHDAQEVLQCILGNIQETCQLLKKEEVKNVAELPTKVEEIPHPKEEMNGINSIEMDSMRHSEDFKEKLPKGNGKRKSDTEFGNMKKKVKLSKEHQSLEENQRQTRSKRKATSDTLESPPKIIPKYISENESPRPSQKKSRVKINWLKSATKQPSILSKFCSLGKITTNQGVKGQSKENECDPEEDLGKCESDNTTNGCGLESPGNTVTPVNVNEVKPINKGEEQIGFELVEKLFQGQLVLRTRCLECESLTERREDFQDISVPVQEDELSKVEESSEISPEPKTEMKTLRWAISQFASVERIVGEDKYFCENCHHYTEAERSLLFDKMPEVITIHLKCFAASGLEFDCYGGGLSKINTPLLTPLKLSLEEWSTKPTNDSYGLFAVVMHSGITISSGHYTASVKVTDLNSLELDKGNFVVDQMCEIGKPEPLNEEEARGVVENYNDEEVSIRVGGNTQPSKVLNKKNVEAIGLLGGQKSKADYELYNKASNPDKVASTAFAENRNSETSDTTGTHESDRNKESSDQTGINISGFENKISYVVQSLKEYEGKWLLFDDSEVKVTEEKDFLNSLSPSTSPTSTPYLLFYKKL
Summary of the method: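 USP1/UAF1 complex (1nM) preincubated with compound 15 min at room temperature, then Ub-Rho substrate (150nM final) added. Fluorescence read kinetically at 480/540 nm, 6 reads every 60 seconds. Buffer: 50mM HEPES pH 7.8, 0.5mM EDTA, 0.1 mg/ml BSA, 1mM TCEP, 0.01% Tween-20.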

[12] = Primary qHTS for small molecule stabilizers of the endoplasmic reticulum resident proteome: Secreted ER Calcium Modulated Protein (SERCaMP) assay (AID 1508630); settings: SH-SY5Y GLuc-SERCaMP (Gaussia luciferase released on ER calcium loss) secretion, thapsigargin, luminescence; series mostly up to 38.4 µM; note: % is set by controls: 0 for no effect and ±100 for the full control effect
Summary of the method: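 The SH-SY5Y reporter protocol was run at 3 concentrations up to 38.3 uM (primary) or 11 concentrations (follow-up): 16 h compound, 100 nM thapsigargin for 4 h, then extracellular luciferase luminescence.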

[13] = AP1 Signaling Pathway (AID 357; active = well fitted curve in either direction with a large enough effect, not every such curve was filed as active; note: % is set by controls: 0 for no effect and ±100 for the full control effect); settings: ME-180 AP-1-bla reporter, EGF-induced, beta-lactamase ratio, 5 h; at 7.69 µM (top of the series) unless noted
Summary of the method: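 ME-180 cells with beta-lactamase reporter under AP-1 response element, stimulated with EC50 EGF; compounds tested in titration series, 5 h at 37 °C. CCF4 substrate added 2.5 h at room temperature; 460/530 nm emission ratio gave %activity and AC50.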

[14] = target: Glucocorticoid receptor (Homo sapiens) (UniProt P04150); test: GR-GFP Redistribution (AID 450;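 active = compounds whose dose series gives a full or clear partial fitted curve of increased nuclear translocation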; note: potency is the fitted concentration of half-maximal effect); settings: U2OS GR-GFP nuclear translocation, laser cytometry, 2 h
[15] = NFAT Signaling Pathway (AID 444; active = well fitted curve in either direction with a large enough effect, not every such curve was filed as active); settings: Jurkat NFAT-bla M1, carbachol, beta-lactamase ratio, 5 h; at 7.69 µM (top of the series) unless noted
Summary of the method: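 Jurkat cells carrying an NFAT-driven β-lactamase reporter and co-transfected muscarinic M1 receptor were treated with compound plus carbachol (1 uM final, an EC50 level) for 5 h at 37 °C. CCF4 loading followed for 1 h at RT; 460/530 nm ratio gave %activity.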

[16] = target: Cytochrome P450 2C9 (Homo sapiens) (UniProt P11712); test: qHTS Assay for Inhibitors and Substrates of Cytochrome P450 2C9 (AID 883); settings: recombinant CYP2C9, luciferin-H luminescence, 60 min; series mostly up to 57.1 µM; note: potency is the fitted concentration of half-maximal effect; nearly all actives have a fitted effect of over 60% in size
Summary of the method: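 A luminogenic readout tracked human CYP2C9 (10nM) converting deoxyluciferin (100uM, at KM) in 25mM KPO4 during 60 min at 37C with regenerated NADPH. Values normalized to 57uM sulphaphenazole as complete inhibition.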

[17] = target: Cytochrome P450 3A4 (Homo sapiens) (UniProt P08684); test: qHTS Assay for Inhibitors and Substrates of Cytochrome P450 3A4 (AID 884); settings: recombinant CYP3A4, Luciferin-PPXE luminescence; series mostly up to 57.1 µM; note: potency is the fitted concentration of half-maximal effect; nearly all actives have a fitted effect of over 50% in size
Summary of the method: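 Luminescent readout of luciferin produced by CYP3A4 (20 nM) dealkylation of Luciferin-PPXE, 25 uM (its KM). NADPH-driven reaction ran 60 min at RT after 10 min compound preincubation; data scaled to 57 uM ketoconazole as 100% inhibition.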

[18] = target: Cytochrome P450 2C19 (Homo sapiens) (UniProt P33261); test: qHTS Assay for Inhibitors and Substrates of Cytochrome P450 2C19 (AID 899); settings: recombinant CYP2C19, luciferin-H EGE luminescence; series mostly up to 57.1 µM; note: potency is the fitted concentration of half-maximal effect; nearly all actives have a fitted effect of over 60% in size
Chain of Cytochrome P450 2C19 (Homo sapiens) (P33261 whole entry, looked up): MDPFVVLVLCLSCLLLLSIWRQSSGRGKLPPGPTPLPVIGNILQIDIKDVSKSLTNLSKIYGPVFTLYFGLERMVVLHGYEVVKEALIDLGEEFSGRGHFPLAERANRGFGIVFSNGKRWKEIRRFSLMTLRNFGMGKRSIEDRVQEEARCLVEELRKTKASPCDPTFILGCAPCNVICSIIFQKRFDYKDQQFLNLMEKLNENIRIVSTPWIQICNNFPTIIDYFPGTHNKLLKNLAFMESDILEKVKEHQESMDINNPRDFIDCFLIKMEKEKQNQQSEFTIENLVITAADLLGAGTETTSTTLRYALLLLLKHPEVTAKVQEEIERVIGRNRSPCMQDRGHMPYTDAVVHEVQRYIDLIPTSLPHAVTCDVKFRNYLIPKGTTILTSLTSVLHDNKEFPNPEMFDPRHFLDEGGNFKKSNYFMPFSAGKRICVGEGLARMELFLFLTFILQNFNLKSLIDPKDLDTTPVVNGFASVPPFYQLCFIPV
Summary of the method: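 NADPH-dependent conversion of Luciferin-H EGE (10uM, at KM) by 5nM enzyme in 50mM KPO4, 60 min at 37C following 10 min compound preincubation. Stopped with luciferin detection buffer; luminescence read after 20 min.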

[19] = target: Dual specificity protein kinase CLK4 (Homo sapiens) (UniProt Q9HAZ1); test: qHTS Assay for Inhibitors of CDC-like Kinase 4 (ADP-FP Assay) (AID 1795); settings: Transcreener ADP fluorescence polarization; series mostly up to 50 µM; note: % is set by controls: 0 for no effect and ±100 for the full control effect; nearly all actives have a fitted effect of over 60% in size
Summary of the method: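 Recombinant human Clk4 (6.25 nM) phosphorylated RS repeat peptide (100 uM) with 1 uM ATP in Tris pH 7.5/MgCl2/EGTA/DTT/Triton buffer for one hour. ADP was quantified by Transcreener competitive fluorescence polarization against an ADP calibration curve.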

[20] = measured here: cell count channel max response
[21] = measured here: lipid channel max response

CN(C)c1ccc(-c2ccc3ncnc(-n4ccnc4)c3c2)cc1
active: Potency [2] 0.316 µM | Potency [9] 3.16 µM | Potency [10] 4.47 µM
4.81%: max response [8, 20]
9.84%: max response [8, 21]
inactive: Potency [1] > 11.4 µM | activity, negative = inhibition [3] -10% | Potency [4] > 46 µM | outcome [5] | Potency [6] | Potency [7] | activity change, negative = inhibition [8] 7.19% | Potency [11] | Potency [12]

CN(C)Cc1ccccc1-c1cc(N(C)Cc2ccco2)ncn1
23.3%: max response [8, 21]
19.9%: max response [8, 20]
active: Potency [2] 15.8 µM
inactive: Potency [1] > 11.4 µM | activity change, negative = inhibition [13] 4.53% | activity, negative = inhibition [3] -3.48% | Potency [14] > 46 µM | Potency [4] > 46 µM | outcome [5] | Potency [6] | Potency [7] | activity change, negative = inhibition [8] 5.32% | Potency [9] | Potency [10] | Potency [12]

CNc1nc(-c2ccc3c(c2)OCO3)nc2ccccc12
active: Potency [9] 14.1 µM | Potency [10] 28.2 µM
-1.26%: max response [8, 21]
inactive: Potency [1] 11.4 µM | activity change, negative = inhibition [13] 28.9% | activity change, negative = inhibition [15] 1.91% | activity, negative = inhibition [3] -1.35% | Potency [14] > 46 µM | Potency [4] > 46 µM | outcome [5] | Potency [6] | activity change, negative = inhibition [8] -5.22% | Potency [11] | Potency [12]
2.96%: max response [8, 20]

c1ccc(CNc2ncnc3ccc(-c4cccnc4)cc23)cc1
active: Potency [2] 0.126 µM | Potency [9] 3.16 µM | Potency [10] 3.16 µM
inactive: Potency [1] > 11.4 µM | activity, negative = inhibition [3] -1.78% | Potency [14] > 46 µM | Potency [4] > 46 µM | outcome [5] | Potency [7] | activity change, negative = inhibition [8] -2.12% | Potency [11] | Potency [12]
14%: max response [8, 20]
9.68%: max response [8, 21]

COc1ccc(CNc2ncnc3ccc(-c4cccc(NS(C)(=O)=O)c4)cc23)c(OC)c1
active: Potency [2] 7.94 µM | Potency [16] 0.501 µM | Potency [17] 2 µM | Potency [18] 2.51 µM | Potency [9] 11.2 µM | Potency [10] 25.1 µM
-11.3%: max response [8, 21]
inactive: Potency [1] > 11.4 µM | activity, negative = inhibition [3] -11.9% | Potency [14] > 46 µM | Potency [4] > 46 µM | outcome [5] | Potency [7] | activity change, negative = inhibition [8] -4.77% | Potency [11] | Potency [12]
-8.13%: max response [8, 20]

O=c1cnc2cncnc2n1Cc1ccccc1Cl
inactive: Potency [1] > 11.4 µM | activity change, negative = inhibition [13] 8.55% | activity change, negative = inhibition [15] -28.3% | activity, negative = inhibition [3] -5.06% | Potency [14] > 9.22 µM | Potency [4] > 46 µM | outcome [5] | activity change, negative = inhibition [8] -7.78% | Potency [9] | Potency [19] | Potency [11] | Potency [12]
active: Potency [2] 15.8 µM
-0.667%: max response [8, 20]
-10.1%: max response [8, 21]
